Values joined by “and” are separate entries in the source; they are usually repeats but may differ in a detail not shown here. Identical values can stand only once. In all, about 16,000 compounds went through this assay and about 4,000 (25%) were called active. Inconclusive results (about 26%) are left out. Calls follow the shape of the dose curve; as a rule, active = well fitted curve in the direction sought with a large enough effect; inconclusive = small, poorly fitted or top-dose-only effect, or effect the other way; inactive = no such curve, though single readings can be large or run the other way. Only a sample is shown.
These molecules were tested against Cytochrome P450 2C9 (Homo sapiens) (UniProt P11712) (assay: Cytochrome panel assay with activity outcomes). Conditions: recombinant CYP, pro-luciferin dealkylation, luminescence, p450-cyp2c9; series mostly up to 57.1 µM; activity, negative = inhibition: at the top concentration.
Chain of Cytochrome P450 2C9 (Homo sapiens) (P11712 whole entry, looked up): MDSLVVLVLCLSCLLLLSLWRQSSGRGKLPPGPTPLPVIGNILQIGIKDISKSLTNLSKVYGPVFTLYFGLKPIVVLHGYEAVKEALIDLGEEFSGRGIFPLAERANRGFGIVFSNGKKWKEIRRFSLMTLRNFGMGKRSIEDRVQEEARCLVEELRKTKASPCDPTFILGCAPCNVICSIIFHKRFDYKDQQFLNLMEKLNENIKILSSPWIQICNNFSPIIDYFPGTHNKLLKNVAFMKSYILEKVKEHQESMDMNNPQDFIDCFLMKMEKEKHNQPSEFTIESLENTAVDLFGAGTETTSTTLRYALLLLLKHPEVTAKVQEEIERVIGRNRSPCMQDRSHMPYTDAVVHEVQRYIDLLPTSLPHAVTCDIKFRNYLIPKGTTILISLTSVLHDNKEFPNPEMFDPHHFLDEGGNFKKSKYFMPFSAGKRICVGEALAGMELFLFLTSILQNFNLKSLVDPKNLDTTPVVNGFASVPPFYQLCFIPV
With `O=C(c1ccc([N+](=O)[O-])cc1)[C@@H](Br)[C@@H](Br)c1ccnc2ccccc12` the AC50 was 3.16 µM (active). With `CC(C)NC(=O)N1CC2(CCN(C(=O)c3ccco3)CC2)C1` the “activity, negative = inhibition” value was 2.28% (inactive). For `CCOC(=O)C1CCCN(c2ncnc3c2cnn3-c2ccc(Cl)cc2)C1` (configuration not stated), the AC50 was 7.08 µM (active). In the case of `CN1CCN(c2ccc([N+](=O)[O-])cc2S(=O)(=O)N2CCOCC2)CC1`, the “activity, negative = inhibition” value is reported as -10.1% (inactive). For `CCCCSC(=S)N(C)C1CCS(=O)(=O)C1` (configuration not stated), the AC50 was 17.8 µM (active). `CCOC(=O)N/N=C/c1ccc(C)o1` was tested, and the “activity, negative = inhibition” value was -28.6% (inactive). `O=C(N/N=C1/C[C@@H](O)[C@@H](O)[C@@H]2[C@@H]3C(=O)N(Cc4ccccc4)C(=O)[C@H]3CC[C@H]12)OCc1ccccc1` was tested, and the activity, negative = inhibition was 4.61% [at 11.4 µM] (inactive). For `O=C(c1ccco1)N1CCC2(CC1)CN(c1ccccn1)C2`, the “activity, negative = inhibition” value was 2.21% (inactive). For `O=C(CN1CCN(Cc2ccccc2)CC1)c1ccc(Br)cc1`, the “activity, negative = inhibition” value was -28.3% (inactive). With `COc1ccccc1CCn1c(=O)c(-c2ccccc2)nc2cncnc21` the AC50 was 5.01 µM (active). `COc1cc(OC)c2nc(C)c3c(c2c1)N(c1ccc(O)cc1)CC3` was tested, and the “activity, negative = inhibition” value was -9.41% (inactive). In the case of `C[C@@H](N)C(=O)O`, the “activity, negative = inhibition” value is reported as -3.47% (inactive). For `CCn1c(SCC(=O)NC2CCCCC2)nc2c(c1=O)SC(C)C2` (configuration not stated), the “activity, negative = inhibition” value was 4.71% (inactive). In the case of `O=S(=O)(c1ccccc1)N1CCC2(CCCN(Cc3nccs3)C2)CC1`, the AC50 is reported as “inactive”. With `O=C(c1ccc(S(=O)(=O)N2CCCCCC2)cc1)N1CCC(CN2C(=O)c3cccc4cccc(c34)C2=O)CC1` the “activity, negative = inhibition” value was -4.99% (inactive). `CCc1cccc(C)c1NC(=O)CSc1nc2ccc(N3C(=O)c4ccccc4C3=O)cc2s1` was tested, and the AC50 was 3.55 µM (active). `CCCCCOc1ccc(C(=O)NCC2(c3ccccc3)CCOCC2)cc1` was tested, and the AC50 was 2.82 µM (active). For `O=C(O)C1CC2(C1)CC(C(=O)O)C2` (configuration not stated), the “activity, negative = inhibition” value was -3% [at 11.4 µM] (inactive). With `CS(=O)(=O)N1CCC[C@@]2(CCN(C(c3ccccc3)c3ccccc3)C2)C1` the “activity, negative = inhibition” value was -11.3% (inactive). For `Cc1cc(O)c(-c2cc(O)c(C)cc2O)cc1O`, the AC50 was 1.26 µM (active). In the case of `CC1(CCC(=O)OC2CCCCC2)OCCO1`, the activity, negative = inhibition is reported as -10.2% [at 11.4 µM] (inactive). For `CC(=O)NN1C(=O)c2ccc(Oc3ccc([N+](=O)[O-])cc3)cc2C1=O`, the “activity, negative = inhibition” value was -23.4% (inactive). With `CCOc1ccc2nc3cc(N=Nc4ccc(N)nc4N)ccc3c(N)c2c1` the “activity, negative = inhibition” value was 1.7% [at 11.4 µM] (inactive). In the case of `c1cc(CSSCc2ccncc2)ccn1`, the AC50 is reported as 1.58 µM (active). With `Nc1ncnc2c1c(-c1ccc(Oc3ccccc3)cc1)cn2C1CCCC1` the AC50 was 31.6 µM (active). In the case of `NOCC(=O)O`, the “activity, negative = inhibition” value is reported as -0.0818% (inactive). In the case of `c1ccc(-c2ccc(N3CC4(CCNCC4)C3)cc2)cc1`, the “activity, negative = inhibition” value is reported as -19.5% (inactive). `Cn1cccc1C(=O)N1CCC2(CCCN(c3ccccc3)C2)CC1` was tested, and the AC50 was 15.8 µM (active). In the case of `Cc1ccccc1C(=O)N1CCN(c2ccc([N+](=O)[O-])c(NCc3ccco3)c2)CC1`, the AC50 is reported as 2.24 µM (active). In the case of `COc1ccc(Nc2ncnc3sc(-c4ccccc4)cc23)cc1`, the AC50 is reported as 3.98 µM (active). With `CCOc1cc(/C=N/O)cc(Cl)c1OC` the “activity, negative = inhibition” value was 18.3% (inactive). For `O=C(O)Cc1cccnc1`, the activity, negative = inhibition was 12.8% [at 11.4 µM] (inactive). For `COc1ccc2[nH]cc(CCNc3nc(-c4ccccc4OC)nc4ccccc34)c2c1`, the activity, negative = inhibition was -1.54% [at 2.29 µM] (inactive). `CS(=O)(=O)Nc1cccc(-c2cncnc2-n2ccnc2)c1` was tested, and the activity, negative = inhibition was 10.1% [at 2.29 µM] (inactive). With `COc1ccc(S(=O)(=O)N2CCCCCC2)cc1N(C)S(=O)(=O)c1ccc(Cl)cc1` the AC50 was 4.47 µM (active). For `Cc1ccc(S(=O)(=O)Nc2nc(C)c(NC(=O)Nc3ccc(Cl)cc3Cl)s2)cc1`, the AC50 was 7.94 µM (active). With `Cl/C(=C\n1cncn1)c1ccc(Cl)cc1Cl` the “activity, negative = inhibition” value was 5.68% (inactive). With `COc1ccccc1-c1ccc2ncnc(N(C)C)c2c1` the activity, negative = inhibition was -21.1% [at 2.29 µM] (inactive). In the case of `COc1ccc(Oc2ncc3ncc(=O)n(Cc4cccs4)c3n2)cc1`, the AC50 is reported as 15.8 µM (active). With `CO[C@H]1COC(=O)C/C=C\[C@@H](C)COC(=O)[C@@H](CCSC)NC(=O)C/C=C\[C@@H]1C` the activity, negative = inhibition was -2.93% [at 11.4 µM] (inactive) and 12.5% [at 11.4 µM] (inactive). In the case of `CS(=O)(=O)Nc1cccc(-c2cncnc2NCc2cccnc2)c1`, the “activity, negative = inhibition” value is reported as -3.43% [at 2.29 µM] (inactive). `COc1ccc(-c2nn(-c3ccccc3)cc2/C=N/NC(=O)c2ccc3c(c2)OCO3)cc1` was tested, and the AC50 was 3.16 µM (active). With `N#Cc1cccc(-c2cc(NCc3cccnc3)ncn2)c1` the “activity, negative = inhibition” value was -26.2% [at 2.29 µM] (inactive). For `CCCS(=O)(=O)N1CCCC(C(=O)N2CCN(C(=O)OCC)CC2)C1` (configuration not stated), the “activity, negative = inhibition” value was -19.7% (inactive). With `O=C1Nc2ccccc2C1=Nc1cccc2ncccc12` the activity, negative = inhibition was 17.9% [at 11.4 µM] (inactive). In the case of `Brc1ccc(-c2nnc(-c3cccc(Br)c3)o2)cc1`, the “activity, negative = inhibition” value is reported as -6.6% (inactive). `CC(C)=NOCc1ccc(-c2cc(-c3ccccc3)no2)cc1` was tested, and the activity, negative = inhibition was 12% [at 11.4 µM] (inactive).

Source: PubChem BioAssay AID1851 (National Center for Advancing Translational Sciences (NCATS), 2009)
% is scaled to controls: 0 for no effect and ±100 for the full control effect.
